From PubChem BioAssay
Only some compounds are listed: those with a hit (about 1.1% of all), similar ones and a draw of the others.
Y pestis TopoI: inhibitors of Yersinia pestis topoisomerase I; Y. pestis Topo-I cleavage product accumulation, plate reader; activity, % at 10 µM; actives 0.064% (n = 360,000); in the data active = activity above about 50%, passing the limit was not always enough
PrP 5UTR inh: suppresses PrP 5' UTR mRNA reporter expression; cell-based PrP 5' UTR mRNA reporter, plate reader; inhibition, % (concentration not given with the values); actives 0.35% (n = 340,000); AID 488862; in the data active = inhibition above about 52%; note: 0 = median of the neutral control wells
FadD28 binding: inhibitors of Mycobacterium tuberculosis FadD28 bisubstrate binding; FadD28 bisubstrate probe binding, fluorescence polarization; inhibition, % at 12.5 µM; actives 0.22% (n = 360,000); AID 588549; in the data active = inhibition above about 8.5%, passing the limit was not always enough
PfHsp40 yeast: restores yeast growth despite PfHsp40 toxicity | S. cerevisiae expressing PfHsp40, growth rescue, ATP luminescence | growth rescue, % at 12.5 µM | actives 0.68% (n = 340,000) | AID 504582; in the data active = growth rescue above about 28%, passing the limit was not always enough;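 note: yeast W303a lacking pdr1 and pdr3 grown in galactose medium; growth measured after three days at 30 °C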
BioA inh: inhibitors of Mycobacterium tuberculosis BioA enzyme; purified M. tuberculosis BioA enzyme, plate reader; inhibition, % at 9.99 µM; actives 0.096% (n = 360,000); AID 602481; in the data active = inhibition above about 40%
PrP UTR cherry: prion 5' UTR mRNA inhibition, cherry-pick retest | shares compounds with PrP 5UTR inh | AID 504592 | actives 48% (n = 1,100) | cell-based prion protein 5' UTR reporter, plate reader | inhibition, % at 2.5 µM; in the data active = inhibition above about 54%
The depositor's hits bear a star.

COc1ccc(S(=O)(=O)Nc2ccc3c(c2)C(=O)N([C@H](C)CO)C[C@H](C)[C@@H](CN(C)S(=O)(=O)c2cn(C)cn2)OCCCC[C@@H](C)O3)cc1 was read as BioA inh 8.
For Cc1ccccc1C1C(C#N)=C2N=C(N)c3ccccc3N2C2=C1C(=O)CCC2 (configuration not stated) the results were Y pestis TopoI -2, PrP 5UTR inh -11, FadD28 binding -2, PfHsp40 yeast 1 and BioA inh 0.
C[C@@H]1CCCCO[C@H](CN(C)S(=O)(=O)c2ccc(F)cc2)[C@H](C)CN([C@@H](C)CO)C(=O)c2cc(NC(=O)CCC(F)(F)F)ccc2O1 was read as BioA inh -2.
`COc1ccc(OC)c2[nH]c(=O)c(CCNC(=O)COc3ccccc3)cc12` gave Y pestis TopoI 14, PrP 5UTR inh 57*, FadD28 binding -1, PfHsp40 yeast -1 and PrP UTR cherry -6.
For Nc1ccc(-c2cc3ccccc3c(=O)o2)cc1 the results were Y pestis TopoI -12, PrP 5UTR inh 70*, FadD28 binding -1, PfHsp40 yeast 7, BioA inh -2 and PrP UTR cherry 68*.
`O=c1oc2ccccc2cc1-c1cn2ccccc2n1` gave Y pestis TopoI 0, PrP 5UTR inh 81*, FadD28 binding -2, PfHsp40 yeast -1 and PrP UTR cherry inconclusive.
`CCN1C/C(=C\c2cccc([N+](=O)[O-])c2)C(=O)/C(=C/c2cccc([N+](=O)[O-])c2)C1` gave Y pestis TopoI -5, PrP 5UTR inh 63*, FadD28 binding -4, PfHsp40 yeast -2, BioA inh -2 and PrP UTR cherry 61*.
Screening O=C(NC1CCCCC1)c1csnn1 returned Y pestis TopoI 2, PrP 5UTR inh 84*, FadD28 binding 0, PfHsp40 yeast 1 and PrP UTR cherry -1.
Cc1cc([N+](=O)[O-])c2ccccc2[n+]1[O-] was read as Y pestis TopoI -2, PrP 5UTR inh 87*, FadD28 binding -1, PfHsp40 yeast 127* and PrP UTR cherry 98*.
Screening CN1C[C@@H]2[C@H](c3ccccc31)[C@@H](CO)N2C(=O)Nc1cccc(F)c1 returned BioA inh -3.
Screening O=C(Nc1nnc(-c2cccs2)s1)c1cccc(F)c1 returned Y pestis TopoI -7, PrP 5UTR inh 74*, FadD28 binding -3, PfHsp40 yeast 0, BioA inh 15 and PrP UTR cherry -44.
Screening Cc1noc(C)c1NC(=O)Nc1ccc2c(c1)C(=O)N([C@@H](C)CO)C[C@H](C)[C@@H](CN(C)C(=O)Nc1c(C)noc1C)OCCCC[C@H](C)O2 returned BioA inh -1.
`O=C(Nc1ccc(F)cc1)N1C[C@H]2[C@@H](c3ccccc31)[C@H](CO)N2C(=O)Cc1ccccn1` gave BioA inh -8.
For CC(C)(C)n1ncc2c(=O)n(CC(=O)OCc3ccccc3)cnc21 the results were Y pestis TopoI 1, PrP 5UTR inh 60*, FadD28 binding 0, PfHsp40 yeast -2, BioA inh -1 and PrP UTR cherry 30.
Screening O=c1oc(-c2ccccc2)cc(Cl)c1Cl returned Y pestis TopoI 5, PrP 5UTR inh -28, FadD28 binding -1, PfHsp40 yeast 556* and BioA inh -1.
N#CC1=C2N=C(N)c3ccccc3N2C2=C(C(=O)CCC2)C1c1cccc(Cl)c1 (configuration not stated) was read as Y pestis TopoI -2, PrP 5UTR inh 70*, FadD28 binding -1, PfHsp40 yeast 1, BioA inh 0 and PrP UTR cherry 3.
Cc1cc(C)nc(N/N=C/C2=C(N3CCOCC3)C(=C\c3ccc(Cl)cc3)/CC2)n1 was read as Y pestis TopoI 24, PrP 5UTR inh -25, FadD28 binding -3 and PfHsp40 yeast 1.
Screening Cc1cc(Cl)ccc1OCC(=O)NC(=S)Nc1ccccc1N1CCOCC1 returned Y pestis TopoI -5, PrP 5UTR inh -26, FadD28 binding 0 and PfHsp40 yeast -1.
Screening Cc1ccc(C(C)C)c(OCc2ccc(C(=O)N/N=C/c3cccc(O)c3O)cc2)c1 returned Y pestis TopoI 3, PrP 5UTR inh 62*, FadD28 binding 0, PfHsp40 yeast 0 and PrP UTR cherry 65*.
Screening COc1ccc2cc3c(N)nn(C(=O)c4ccccc4Cl)c3nc2c1 returned Y pestis TopoI 12, PrP 5UTR inh 58*, FadD28 binding -3, PfHsp40 yeast 0 and PrP UTR cherry 47.
Screening O=C(C[C@@H]1C[C@@H]2c3cc(NC(=O)c4cccnc4)ccc3O[C@@H]2[C@H](CO)O1)NCCN1CCCCC1 returned BioA inh 12.
O=C(NC(C(=O)N/N=C/c1cccc2ccccc12)c1n[nH]c(=O)c2ccccc12)c1ccccc1 (configuration not stated) was read as Y pestis TopoI 36, PrP 5UTR inh -26, FadD28 binding -2, PfHsp40 yeast 1 and BioA inh 0.
C/C=C/c1ccc2c(c1)O[C@H](CN(C)C(=O)NC(C)C)[C@H](C)CN([C@@H](C)CO)S2(=O)=O was read as BioA inh 2.
For Cc1cc(O)c2c(c1O)C(=O)[C@]13C(=C2O)C(=O)[C@@H]2[C@@H](O)[C@H]1[C@@H]1[C@H](O)[C@H]3C(=O)C3=C(O)c4c(O)cc(C)c(O)c4C(=O)[C@]312 the results were Y pestis TopoI -16, PrP 5UTR inh 22, FadD28 binding 1, PfHsp40 yeast 71* and BioA inh 0.
CCN(CC)Cc1cc(C(C)(C)C)cc(N2CCOCC2)c1O was read as Y pestis TopoI 1, PrP 5UTR inh 73*, FadD28 binding -1, PfHsp40 yeast -2 and PrP UTR cherry 4.
Screening CCS(=O)(=O)Nc1ccc2c(c1)C(=O)N(C)C[C@@H](OC)[C@@H](C)CN(C(=O)C1CCC1)[C@@H](C)CO2 returned BioA inh 0.
`O=c1[nH]c(-c2ccccn2)nc2ccccc12` gave Y pestis TopoI 0, PrP 5UTR inh -34, FadD28 binding -2, PfHsp40 yeast -1 and BioA inh -2.
`Cc1c(O)cc2n(c1=O)-c1ccccc1C2(C)C` gave Y pestis TopoI -10, PrP 5UTR inh -3, FadD28 binding 0, PfHsp40 yeast 2 and BioA inh -6.
C[C@@H]1CN([C@H](C)CO)C(=O)c2cccc(NC(=O)Nc3ccc(F)cc3)c2O[C@H]1CN(C)C(=O)NC1CCCCC1 was read as BioA inh 2.
Screening Nc1ccc2c(c1)C(=O)c1ccc(Cl)cc1-2 returned Y pestis TopoI -25, PrP 5UTR inh -5, FadD28 binding -2, PfHsp40 yeast 0 and BioA inh -2.
CC1(C(=O)NCc2ccccc2)Cc2c(-c3cccc(C(N)=O)c3)ccnc2O1 (configuration not stated) was read as Y pestis TopoI 4, FadD28 binding -3 and BioA inh 12.
For COc1ccccc1OCCn1cc(/C=C(\C#N)C(=O)NCc2ccco2)c2ccccc21 the results were Y pestis TopoI 13, PrP 5UTR inh -4, FadD28 binding -2, PfHsp40 yeast -1 and BioA inh -1.
